Results reported in PubChem BioAssay (NCI).
About 83,000 compounds went through this panel and 20% of them were active in at least one assay; those are over-represented in the sample as a whole.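 In brief: 96-well plates, 48 h treatment, single concentration, percent growth endpoint.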 Unmarked numbers belong to inactive results. Active and inactive are the calls of the source. The calls were made as follows: active = growth percent below 10; inactive = the rest.

Legend:
Experiment in all cases: NCI-60 one-dose screen, 48 h (100 = growth as untreated, 0 = no growth, -100 = all killed)
Conditions in all cases: 10 µM unless noted
[1] = system: RPMI-8226 leukemia
[2] = system: OVCAR-8 ovarian
[3] = system: OVCAR-5 ovarian
[4] = system: OVCAR-4 ovarian
[5] = system: SK-OV-3 ovarian
[6] = system: IGROV1 ovarian
[7] = system: OVCAR-3 ovarian
[8] = system: NCI/ADR-RES ovarian
[9] = system: T-47D breast
[10] = system: BT-549 breast
[11] = system: MDA-MB-435 melanoma
[12] = system: SW-620 colon
[13] = system: MCF7 breast
[14] = system: HCT-116 colon
[15] = system: HCC-2998 colon
[16] = system: KM12 colon
[17] = system: HS 578T breast

| Structure (SMILES) | growth [1] | growth [2] | growth [3] | growth [4] | growth [5] | growth [6] | growth [7] | growth [8] | growth [9] | growth [10] | growth [11] | growth [12] | growth [13] | growth [14] | growth [15] | growth [16] | growth [17] [%] |
| --- | --- | --- | --- | --- | --- | --- | --- | --- | --- | --- | --- | --- | --- | --- | --- | --- | --- |
| COC(=O)c1cc2c3c(cc(O)c2[nH]1)N(C(=O)C1Cc2cc(OC)c(OC)c(OC)c2N1)CC3CCl (centres undefined) | -13.2% (active) | -50.5% (active) | -61.1% (active) | -98.7% (active) | -44.9% (active) | -10.6% (active) | -83% (active) | -34.6% (active) | -48.9% (active) | -84.6% (active) | -14% (active) | -10.8% (active) | -5.51% (active) | -63.3% (active) | -73.2% (active) | -29.4% (active) | – |
| COc1cc(C(=O)N2CCN(c3ccccc3OC)CC2)c(NC(=O)c2cnccn2)cc1OCc1ccccc1 | 65.9% | 91.1% | 90.8% | 79% | 90.2% | 63.9% | 92.7% | 78.9% | 66.8% | 97.6% | – | 101% | 109% | 87.8% | 87.3% | 90.7% | 103 |
| N#Cc1c(-c2ccc(F)cc2)nc(N=Nc2c(O)[nH]c3ccc(Cl)cc23)nc1N1CCOCC1 | 80.1% | 19.1% | 84.5% | -37.7% (active) | 17.2% | 29.3% | 21.6% | 16.4% | 46.7% | 71.4% | 67% | 68.9% | 39.9% | 21.4% | 96.7% | 48.5% | – |
| CC(C)(C#N)c1cc(F)cc(C(=O)Nc2cc(Nc3ncccc3-c3ncnc4nc[nH]c34)ccc2F)c1 | 23.7% | 41.1% | 37% | 70.3% | 63.7% | 15.4% | 55.2% | 37.1% | 42.8% | 39.7% | 48% | 28.7% | 58.1% | 19.2% | 27.3% | 36% | – |
| OCCNc1nc(NCCO)nc(Nc2ccc(C3=NN(c4cc(Cl)cc(Cl)c4)C(c4ccc(Cl)cc4)C3)cc2)n1 (centres undefined) | -8.1% (active) | 20.8% | 86% | -17.6% (active) | 83.1% | -11.6% (active) | -60.4% (active) | 20.6% | 87.1% | 52.1% | -15.8% (active) | 23.4% | 3.94% (active) | 4.84% (active) | 27.1% | 19.3% | – |
| c1ccc(Sc2ncccn2)nc1 | 65.6% | 100% | 101% | 98.1% | 99.4% | 108% | 102% | 96.4% | 99.4% | 137% | 104% | 95.3% | 93.2% | 99.3% | 101% | 106% | – |
| N#Cc1c(-c2ccc(F)cc2)nc(N=Nc2c(O)[nH]c3ccccc23)nc1N1CCOCC1 | 80.4% | 77.7% | 82.6% | -35.5% (active) | 88.2% | 59.9% | 72.9% | 57.3% | 80.2% | 91.4% | 67.7% | 66.7% | 64.4% | 47.2% | 96.2% | 75.1% | – |
| O=c1[nH]c2ccccc2cc1-c1nc2ccc(Cl)cc2[nH]1 | -38.5% (active) | 57.7% | 100% | 51% | 14% | 26.5% | 35.5% | 74.4% | 35.1% | 43% | 32.5% | 42.5% | 23.8% | 22.2% | 79.7% | 5.1% (active) | – |
| CC(=O)OCC1OC(OC2C(COC(C)=O)OC(OCCC[S-])C(OC(C)=O)C2OC(C)=O)C(OC(C)=O)C(OC(C)=O)C1OC(C)=O.[Au+].c1ccc(CN2[CH-]N(Cc3ccccc3)C(c3ccccc3)=C2c2ccccc2)cc1 (centres undefined) | -6.87% (active) | 22% | 62.4% | 17.5% | 13% | 35.3% | -2.96% (active) | 96.6% | 18.8% | 25.3% | 18.9% | 18.5% | 7.42% (active) | 9.17% (active) | 45.2% | 26.7% | – |
